# Values of other authors, collected in PubChem BioAssay AID977611.
# Hit rate of the full screen: of about 3,900 compounds, about 3,900 (100%) were called active. The limit is not given here; nearly all actives have Kd up to about 4200 µM. The set was probably picked from earlier hits. The list shows a part of the results. Where a SMILES comes first, the peptide text is derived from it. Square brackets hold non-standard residues; d marks the D form. Residues, ends and D or L forms follow the SMILES beside them. Peptide text beside a SMILES is read from it. [ ]: non-standard residue; d: D form. ξ: configuration not given here. Orn(CH(NH2)2) = NC(N)NCCC[C@H](N)C(=O)O; ΔPro = O=C(O)[C@@H]1C=CCN1; Nva = CCC[C@H](N)C(=O)O; ξE = NC(CCC(=O)O)C(=O)O; Abu = CC[C@H](N)C(=O)O
# Assay: PubChem AID 977611
# Conditions: PDB protein-ligand complexes, literature Kd
molecule,measurement,setting,value
CC(=O)NCCCCNc1ncnc2c1ncn2[C@@H]1O[C@H](CN(CCCNC(=O)Nc2ccc(C(C)(C)C)cc2)C(C)C)[C@@H](O)[C@H]1O,Kd,"protein: Histone-lysine N-methyltransferase, H3 lysine-79 specific DOT1L, PDB entry 4wvl",131 nM (active)
CCCCC/C=C\C\C=C/C=C/C=C/C[C@@H](O)CCCC(=O)O,Kd,"protein: Tablysin 15, PDB entry 3u3u",133 nM (active)
CC(C)C[C@H](NC(=O)[C@H](CC(=O)O)NC(=O)[C@H](CO)NC(=O)[C@H](Cc1ccccc1)NC(=O)[C@@H](NC(=O)[C@@H](N)CCC(=O)O)[C@@H](C)O)C(=O)N[C@@H](Cc1c[nH]c2ccccc12)C(=O)N[C@@H](CCCCN)C(=O)N[C@@H](CC(C)C)C(=O)N[C@@H](CC(C)C)C(=O)N1CCC[C@H]1C(=O)O,Kd,"protein: E3 ubiquitin-protein ligase Mdm2 (E69A, K70A mutation), PDB entry 4hfz",1900 nM (active)
same,Kd,"protein: human-mimic Mdm4 protein, PDB entry 2z5t",2400 nM (active)
C[C@H](N)C(=O)N[C@@H](CO)C(=O)N[C@@H](CCCN=C(N)N)C(=O)N[C@@H](Cc1c[nH]c2ccccc12)C(=O)N[C@@H](CC(=O)O)C(=O)N[C@@H](CCC(=O)O)C(=O)N[C@H](C(=O)N1CCC[C@H]1C(=O)O)[C@@H](C)O (H-ASRWDETP-OH),Kd,"protein: RNA-binding protein 39 CAPER-alpha, PDB entry 4oz1",2400 nM (active)
C[C@H](NC(=O)[C@H](CCCNC(N)N)NC(=O)[C@@H](N)CCCCN)C(=O)N[C@@H](CO)C(=O)N[C@@H](CCCNC(N)N)C(=O)N[C@@H](Cc1c[nH]c2ccccc12)C(=O)N[C@@H](CC(=O)O)C(=O)N[C@@H](CCC(=O)O)C(=O)N[C@H](C(=O)N1CCC[C@H]1C(=O)O)[C@@H](C)O (H-K[Orn(CH(NH2)2)]AS[Orn(CH(NH2)2)]WDETP-OH),Kd,"protein: Splicing factor 45(SPF45-UHM), PDB entry 2peh",1100 nM (active)
CC[C@H](N)C(=O)N[C@H](C(=O)N[C@@H](Cc1ccccc1)C(=O)N[C@@H](CO)C(=O)N[C@@H](CC(=O)O)C(=O)N[C@@H](CC(C)C)C(=O)N[C@@H](Cc1c[nH]c2ccccc12)C(=O)N[C@@H](CCCCN)C(=O)N[C@@H](CC(C)C)C(=O)N[C@@H](CC(C)C)C(=O)N1CCC[C@H]1C(=O)O)[C@@H](C)O (H-[Abu]TFSDLWKLLP-OH),Kd,"protein: native Mdm4 protein, PDB entry 2z5s",2200 nM (active)
CCC[C@H](NC(=O)[C@H](Cc1c[nH]c2ccccc12)NC(=O)[C@H](CC(C)C)NC(=O)[C@H](CC(=O)O)NC(=O)[C@H](CO)NC(=O)[C@H](Cc1ccccc1)NC(=O)[C@@H](NC(=O)C(N)CCC(=O)O)[C@@H](C)O)C(=O)N[C@@H](CC(C)C)C(=O)N[C@@H](CC(C)C)C(=O)N1CCC[C@H]1C(=O)N[C@@H](CCC(=O)O)C(=O)O (some centres not stated) (H-[ξE]TFSDLW[Nva]LLPE-OH),Kd,"protein: Mdm4 protein, PDB entry 3dab",210 nM (active)
CC[C@H](C)[C@H](NC(=O)[C@H](CCC(=O)O)NC(=O)[C@H](CO)NC(=O)[C@@H](N)CCCNC(N)N)C(=O)N[C@H](C(=O)N[C@@H](CO)C(=O)N[C@H](C(=O)N[C@@H](C)C(=O)N1CC=C[C@H]1C(=O)N[C@@H](CO)C(=O)N[C@@H](CO)C(=O)N[C@@H](Cc1c[nH]c2ccccc12)C(=O)N[C@H](C(=O)N[C@H](C(=O)N1CCC[C@H]1C(=O)NCC(=O)N1CCC[C@H]1C(=O)O)C(C)C)C(C)C)[C@@H](C)O)[C@@H](C)CC (H-[Orn(CH(NH2)2)]SEIISTA[ΔPro]SSWVVPGP-OH),Kd,"protein: B-cell lymphoma 6 protein, PDB entry 3bim",1320 nM (active)
NCc1cccc2c1OCCCO2,Kd,"protein: CATIONIC TRYPSIN, PDB entry 4ab8",136000 nM (active)
COc1ccc2cccc(-n3cc(NC(N)=O)c(C(N)=O)n3)c2c1,Kd,"protein: Tyrosine-protein kinase ITK/TSK kinase domain, PDB entry 4m0z",6400 nM (active)
NC(=O)Nc1cn(-c2cccc3ccccc23)nc1C(N)=O,Kd,"protein: Tyrosine-protein kinase ITK/TSK kinase domain, PDB entry 4m0y",350 nM (active)
CCOc1ccc2cccc(-n3cc(NC(N)=O)c(C(N)=O)n3)c2c1,Kd,"protein: Tyrosine-protein kinase ITK/TSK kinase domain, PDB entry 4m12",900 nM (active)
CCCOc1ccc2cccc(-n3cc(NC(N)=O)c(C(N)=O)n3)c2c1,Kd,"protein: Tyrosine-protein kinase ITK/TSK kinase domain, PDB entry 4m13",200 nM (active)
CC(C)Oc1ccc2cccc(-n3cc(NC(N)=O)c(C(N)=O)n3)c2c1,Kd,"protein: Tyrosine-protein kinase ITK/TSK kinase domain, PDB entry 4m14",200 nM (active)
CC(C)C[C@H](NC(=O)[C@H](CCCCN)NC(=O)[C@H](CCCNC(N)N)NC(=O)[C@H](C)N)C(=O)N[C@@H](CC(=O)O)C(=O)O (H-A[Orn(CH(NH2)2)]KLD-OH),Kd,"protein: Coatomer subunit beta', PDB entry 4j84",20400 nM (active)
CC(C)C[C@H](NC(=O)[C@H](C)N)C(=O)N[C@@H](CCCCN)C(=O)N[C@@H](CCCNC(N)N)C(=O)N[C@@H](CCCNC(N)N)C(=O)N[C@@H](CC(N)=O)C(=O)N[C@H](C(=O)O)C(C)C (HELM PEPTIDE1{A.L.K.[NC(N)NCCC[C@H](N[*:1])C(=O)[*:2]].[NC(N)NCCC[C@H](N[*:1])C(=O)[*:2]].N.V}$$$$V2.0),Kd,"protein: Importin-?, PDB entry 1iq1",35 nM (active)
H-AAKKLV-OH,Kd,"protein: Coatomer subunit beta', PDB entry 4j73",27700 nM (active)
S=CNc1ccc2oc(C3=NCCN3)cc2c1,Kd,"protein: Chitinase A, PDB entry 3ary",1000 nM (active)
same,Kd,"protein: Chitinase A, PDB entry 3arz",1000 nM (active)
CN(C)CCOc1ccc(-c2nc(-c3ccc4c(c3)CC/C4=N/O)c(-c3ccncc3)[nH]2)cc1,Kd,"protein: B-Raf kinase domain, PDB entry 2fb8",0.16 nM (active)
O=S(=O)(c1ccc(O)cc1O)n1cc2cc(O)cc(O)c2c1,Kd,PDB entry 4mpn,239 nM (active)
